In PubChem BioAssay (NCI) one finds growth data, which are given here for eight compounds.

Compounds without any hit were thinned out: in the full panel of roughly 83,000, 20% have a hit.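 How to read the values: 0–100, growth inhibition (40 = 60% inhibited); 0, no net growth; -100 to 0, cell death (-40 = 40% of starting cells died; -100 = all dead).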 A number with no mark means an inactive call. Activity calls are given as the source filed them. How the source made its calls: active means growth percent below 10; inactive means the rest.

Test systems include K-562 leukemia; MALME-3M melanoma; MDA-MB-231 breast; RXF 393 renal; SF-268 CNS; SF-539 CNS; UACC-257 melanoma; M14 melanoma; HCT-15 colon; HT29 colon; SNB-75 CNS; SNB-19 CNS; U251 CNS; PC-3 prostate; SK-MEL-5 melanoma; UACC-62 melanoma; LOX IMVI melanoma; SK-MEL-28 melanoma; SK-MEL-2 melanoma.
Test in all cases: NCI-60 one-dose screen, 48 h (100 = growth as untreated, 0 = no growth, -100 = all killed)
Common to all, as to settings: 10 µM unless noted

On to `COc1ccc(-n2nnc(C(=O)O)c2-c2cc(OC)c(OC)c(OC)c2)cc1`, for which the growth in the test on K-562 leukemia was 95.1%; in the test on MALME-3M melanoma it was 112%; in the test on MDA-MB-231 breast, 122%; in the test with RXF 393 renal it was 105%; in the test on SF-268 CNS, 115%; with SF-539 CNS, 103%. Also, the growth in the test on UACC-257 melanoma was 102%; with M14 melanoma it was 104%; with HCT-15 colon it was 101%; in the test on HT29 colon it was 97.2%; in the test on SNB-75 CNS it was 95.5%; in the test on SNB-19 CNS, 104%. Besides, the growth in the test on U251 CNS is 95.9%; in the test on PC-3 prostate it was 106%; in the test with SK-MEL-5 melanoma, 104%; in the test on UACC-62 melanoma, 109%; with LOX IMVI melanoma, 94.9%; with SK-MEL-28 melanoma, 104%. Further, in the test with SK-MEL-2 melanoma, the growth was 95%.
In the case of `CN(C)c1ccc2c(c1)/C(=N/O)c1ccccc1-2`, the growth in the test on K-562 leukemia is 29.7%; in the test on MALME-3M melanoma, 87.9%; with MDA-MB-231 breast it was 89.8%; with RXF 393 renal, 81%; in the test on SF-268 CNS, 78.3%; in the test on SF-539 CNS it was 60%. Also, the growth in the test on UACC-257 melanoma was 81.6%; in the test with M14 melanoma, 69.7%; in the test on HCT-15 colon it was 78.7%; with HT29 colon, 81.4%; with SNB-75 CNS, 76.8%; in the test on SNB-19 CNS, 79.6%. Also, the growth in the test on U251 CNS is 48.9%; in the test with PC-3 prostate, 72.3%; in the test on SK-MEL-5 melanoma, 90.7%; in the test on UACC-62 melanoma, 64.7%; in the test with LOX IMVI melanoma it was 59.4%; in the test with SK-MEL-28 melanoma it was 75.7%. Moreover, the growth with SK-MEL-2 melanoma is 111%.
Regarding `Cc1c(C(N)=O)sc2ncn(Cc3ccccc3)c(=O)c12`, the growth was 97.1% in the test with K-562 leukemia; 120% in the test on MALME-3M melanoma; 102% with MDA-MB-231 breast; 106% with RXF 393 renal; 104% with SF-268 CNS; 94.6% with SF-539 CNS. Besides, the growth with UACC-257 melanoma is 163%; in the test with M14 melanoma it was 105%; in the test with HCT-15 colon, 115%; in the test with HT29 colon, 103%; with SNB-75 CNS, 92.6%; with SNB-19 CNS, 102%. For the same compound, the growth with U251 CNS is 96.9%; in the test with PC-3 prostate, 113%; in the test with SK-MEL-5 melanoma it was 103%; with UACC-62 melanoma, 102%; in the test with LOX IMVI melanoma, 89.6%; with SK-MEL-28 melanoma, 112%. Besides, the growth with SK-MEL-2 melanoma was 109%.
For `Clc1cccc(Cc2cn3cc(-c4ccccc4)nc3s2)c1`, the growth in the test on K-562 leukemia was 21.1%; in the test with MALME-3M melanoma it was 85.5%; with MDA-MB-231 breast, 52.2%; in the test on RXF 393 renal, 94%; in the test with SF-268 CNS it was 64.9%; with SF-539 CNS, 41.6%. Also, the growth in the test on UACC-257 melanoma was 37.4%; with M14 melanoma, 6.04% (active); with HCT-15 colon, 40.4%; with HT29 colon, 53.4%; with SNB-75 CNS it was 73.8%; with SNB-19 CNS, 65.8%. The growth was 67.7% with U251 CNS; 51.8% with PC-3 prostate; 2.66% (active) in the test on SK-MEL-5 melanoma; 23.3% in the test with UACC-62 melanoma; 23.5% with LOX IMVI melanoma; 48.8% in the test with SK-MEL-28 melanoma. Besides, the growth in the test on SK-MEL-2 melanoma is 72%.
Regarding `Clc1ccc2nc(Cl)c3ccccc3c2c1`, the growth was 88% in the test on K-562 leukemia; 67.2% with MALME-3M melanoma; 74.9% with MDA-MB-231 breast; 59.6% in the test on RXF 393 renal; 76.3% in the test on SF-268 CNS; 63.8% with SF-539 CNS. For the same compound, the growth in the test with UACC-257 melanoma was 93.1%; with M14 melanoma it was 99.9%; in the test with HCT-15 colon, 91.4%; in the test on HT29 colon it was 44.5%; with SNB-75 CNS it was -15.3% (active); with SNB-19 CNS, 53.2%. In addition, the growth was 20.2% in the test with U251 CNS; 84.2% in the test on PC-3 prostate; 84.4% with SK-MEL-5 melanoma; 96.2% with UACC-62 melanoma; 83.2% in the test on LOX IMVI melanoma; 97.6% with SK-MEL-28 melanoma. Besides, the growth with SK-MEL-2 melanoma is 99%.
For the compound `CC(C)(C)c1cc(O)c(O)c(C(C)(C)C)c1`, the growth is 3.38% (active) in the test with K-562 leukemia; 67% in the test with MALME-3M melanoma; 61.1% in the test on MDA-MB-231 breast; 65% in the test with RXF 393 renal; 53.2% in the test with SF-268 CNS; 40.6% in the test with SF-539 CNS. Moreover, the growth in the test with UACC-257 melanoma was 80.5%; with M14 melanoma, 51.9%; with HCT-15 colon, 26.7%; in the test with HT29 colon, 53.9%; with SNB-75 CNS, 60.8%; in the test with SNB-19 CNS, 56.9%. Further, the growth in the test on U251 CNS is 36%; with PC-3 prostate, 39.3%; with SK-MEL-5 melanoma, 70.4%; with UACC-62 melanoma, 33%; in the test on LOX IMVI melanoma it was 47.3%; in the test on SK-MEL-28 melanoma, 74.9%. Moreover, the growth in the test on SK-MEL-2 melanoma was 76.6%.
Take `Nc1ccc2c(c1)/C(=N/O)c1cc([N+](=O)[O-])ccc1-2`: the growth in the test on K-562 leukemia is 22.9%; in the test on MALME-3M melanoma, 57.9%; in the test with MDA-MB-231 breast it was 91.7%; in the test with RXF 393 renal, 85%; in the test on SF-268 CNS, 62.6%; with SF-539 CNS it was 60.1%. The growth was 81% in the test on UACC-257 melanoma; 49.4% in the test with M14 melanoma; 61.2% in the test on HCT-15 colon; 88.7% in the test with HT29 colon; 64.1% in the test with SNB-75 CNS; 81.4% in the test with SNB-19 CNS. Further, the growth is 66.7% with U251 CNS; 45.3% in the test with PC-3 prostate; 80.9% with SK-MEL-5 melanoma; 73.1% with UACC-62 melanoma; 64.6% in the test with LOX IMVI melanoma; 102% in the test on SK-MEL-28 melanoma. The growth with SK-MEL-2 melanoma is 96.9%.
Take `COc1cc(/C=C2\CCC/C(=C\c3ccc(OCC4CO4)c(OC)c3)C2=O)ccc1OCC1CO1` (configuration not stated): the growth is -3.49% (active) in the test with K-562 leukemia; 26.2% in the test on MALME-3M melanoma; 13.1% with MDA-MB-231 breast; 4.7% (active) in the test on RXF 393 renal; 1.73% (active) with SF-268 CNS; 25.2% in the test on SF-539 CNS. Also, the growth was 35.1% with UACC-257 melanoma; 2.79% (active) in the test with M14 melanoma; 14.4% in the test on HCT-15 colon; -15% (active) with HT29 colon; 51.4% with SNB-75 CNS; 63.4% in the test with SNB-19 CNS. Besides, the growth in the test with U251 CNS was 12.7%; in the test on PC-3 prostate, 50.7%; in the test with SK-MEL-5 melanoma it was 18.4%; in the test on UACC-62 melanoma, 3.6% (active); in the test with LOX IMVI melanoma it was -59.9% (active); in the test on SK-MEL-28 melanoma, 14.8%. Besides, in the test with SK-MEL-2 melanoma, the growth was 49.7%.
